Compound activity from PubChem.
FMDV antiviral: antivirals against foot and mouth disease virus; 410,000 compounds, 1.2% hits; Potency, µM (series often up to 57.9 µM), usual class: inhibitors; FMDV antiviral cell-based qHTS; AID 1159524; calls by dose curve; tested in HEK293T cells; note: read-out not given here; nearly all actives have a fitted effect of over 45% in size
Shiga toxin inh: blocks Shiga toxin action in Vero cells | Vero cells, Shiga toxin protein synthesis inhibition reporter | inhibition, % at 38.7 µM | 290,000 compounds, 9.2% hits | AID 2315; in the data active = inhibition mostly above about 28%, no sharp cut-off; inactive = mostly below about 43%
MARV entry inh: Marburg virus entry inhibition | Marburg virus pseudotyped entry inhibition, cell reporter | Potency, µM (doses to about 37.8 µM), actives largely listed as inhibitors | 300,000 compounds, 1.8% hits; calls by dose curve; tested in HEK293 cells
LASV entry inh: blocks Lassa virus binding to or entry into cells | Lassa virus pseudotype entry inhibition, cell reporter | Potency, µM (highest dose often 37.9 µM), usual class: inhibitors | 300,000 compounds, 1.2% hits; calls by dose curve; tested in HEK293 cells; note: nearly all actives have a fitted effect of over 50% in size
Cycloheximide cs: counter-screen for Shiga toxin inhibitors: cycloheximide protein synthesis inhibition | max response, % | AID 2314 | 300,000 compounds, 12% hits | cell reporter, cycloheximide protein synthesis inhibition counterscreen; in the data active = max response mostly above about 13%, no sharp cut-off; inactive = mostly below about 14%; note: read at 38.3 µM for the half of the compounds with a filed dose
HCV inhibitor: HCV inhibition; Huh7.5.1 HCVcc-Cre infection, luciferase reporter, 44 h; Potency, µM (doses to about 41.8 µM), most hits filed as inhibitors; 340,000 compounds, 3.4% hits; active = well fitted inhibition curve with a large enough effect; inconclusive = small, poorly fitted or top-dose-only effect, or another doubt; inactive = no such curve, though single readings can be large or run the other way
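Whole-lifecycle infectious HCVcc-Cre system; cells 1,000/well, compound then virus (~0.5 moi) added 4 h after plating, 44 h culture. Luciferase read 15 sec following 15 min substrate incubation, room temp.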
Large screens that a line does not name were inactive. A selection: hits, their analogues and other compounds. The true share with any hit is near 13%.

O=C1/C(=C\c2ccncc2)CCc2ccccc21	HCV inhibitor inconclusive (no result: Shiga toxin inh, MARV entry inh, LASV entry inh, Cycloheximide cs)
Cc1ccc2c(c1)sc1nc(=O)n(-c3ccccc3)c(=O)n12	Shiga toxin inh 93, MARV entry inh inconclusive, Cycloheximide cs 45
O=[N+]([O-])c1ccccc1NCCNc1ncc(C(F)(F)F)cc1Cl	Shiga toxin inh 121, Cycloheximide cs 29, HCV inhibitor inconclusive
O=C(CCNS(=O)(=O)c1ccccc1)OCc1nnc(-c2ccccc2)o1	none (no result: Shiga toxin inh, Cycloheximide cs)
CCn1cc(C(=O)O)c(=O)c2cc(F)c(N3CCN(C(=S)NC(=O)c4cccc(C)c4)CC3)cc21	none
O=C(Nc1cccc(NC(=S)NC(=O)c2cccs2)c1)c1ccccc1	MARV entry inh inconclusive, HCV inhibitor inconclusive
Oc1cccc(O)c1	none (no result: Shiga toxin inh, MARV entry inh, LASV entry inh, Cycloheximide cs, HCV inhibitor)
CSc1ncc(-c2ccccc2)cn1	Cycloheximide cs 47.3
O=S(=O)(c1cc(F)ccc1F)N1CCC2(CC1)OCCO2	Shiga toxin inh 85, Cycloheximide cs 60 (no result: MARV entry inh, LASV entry inh)
CCOC(=O)c1c(C)c(C(=O)O)n(C)c1C	none
Cc1cc(NC(=O)c2ccc3[nH]c(C)c(C)c3c2)ccn1	Shiga toxin inh 52, HCV inhibitor 2.5µM
COc1ccc2ccccc2c1/C=N\NC(=O)c1cccnc1	LASV entry inh inconclusive, HCV inhibitor inconclusive (no result: Shiga toxin inh, Cycloheximide cs)
COc1ccc(NC(=O)CNC(=O)c2nn(-c3ccc(OC)c(Cl)c3)c(=O)c3ccccc23)c(OC)c1	MARV entry inh inconclusive, LASV entry inh inconclusive, HCV inhibitor inconclusive
Cc1nc(C)c(C(=O)N/N=C/c2c[nH]c3ccccc23)s1	MARV entry inh inconclusive
O=C(Cn1ncc(Cl)c(Cl)c1=O)NCC1CCCCC1	FMDV antiviral 28.2µM, MARV entry inh inconclusive, LASV entry inh 17.8µM, Cycloheximide cs 30.5, HCV inhibitor 2.82µM
N#CCC(=O)Nc1ccc(C(=O)OCc2ccccc2Oc2ccccc2)cc1	MARV entry inh inconclusive
CCOC(=O)c1ccc(NC(=O)c2ccccc2)cc1	Shiga toxin inh 81.4, MARV entry inh inconclusive, Cycloheximide cs 48.7, HCV inhibitor inconclusive (no result: FMDV antiviral)
Nc1ccc(O)c(-c2nc3ccccc3s2)c1	Shiga toxin inh 45, LASV entry inh inconclusive, Cycloheximide cs 47
O=C(NC(=O)N1CCN(c2ccccc2)CC1)c1ccc(Cl)cc1	Shiga toxin inh active, Cycloheximide cs 41.7, HCV inhibitor inconclusive
Cc1ccc(-c2nc(CSCC(=O)N3CCN(C(=O)c4ccco4)CC3)c(C)o2)cc1	FMDV antiviral inconclusive, HCV inhibitor inconclusive (no result: LASV entry inh)
Cc1ccc(OCCNC(=O)c2ccc(C)cc2)cc1	Shiga toxin inh 79.2, Cycloheximide cs 46.1 (no result: MARV entry inh, LASV entry inh)
O=C(Nc1ccc(F)cc1)C(c1cccc(F)c1)N1CCN(c2cccc(C(F)(F)F)n2)CC1 (stereo unspecified)	none (no result: Shiga toxin inh, MARV entry inh, LASV entry inh, Cycloheximide cs, HCV inhibitor)
CC(Oc1ccc(Cl)cc1Cl)c1nc(-c2ccccn2)no1 (stereo unspecified)	Shiga toxin inh 97, Cycloheximide cs 36, HCV inhibitor inconclusive (no result: FMDV antiviral)
O=C(Nc1ccc(F)cc1)N(CCCN1CCOCC1)Cc1cc2cc3c(cc2[nH]c1=O)OCO3	none
COc1cc(CN(C)CCc2ccccc2)ccc1OCc1ccccc1	MARV entry inh 18µM, HCV inhibitor 3.5µM
Cn1c2ccccc2c2cnn(CC(=O)NCCCN3CCN(c4ccccc4F)CC3)c(=O)c21	HCV inhibitor 10µM
Cc1ccc(C2NNC(=O)C2NC(=O)c2ccccc2)cc1 (stereo unspecified)	Shiga toxin inh 33, MARV entry inh inconclusive, Cycloheximide cs 39
O=C(Nc1nccs1)c1cc2sccc2n1Cc1ccc(F)cc1	MARV entry inh inconclusive, Cycloheximide cs 17.7, HCV inhibitor inconclusive
C=CCN1CCOc2ccc(C)cc2S1(=O)=O	none (no result: Shiga toxin inh, MARV entry inh, LASV entry inh, Cycloheximide cs)
CCOC(=O)C1(Cc2cccc(Cl)c2)CCCN(C(=O)C2CC2)C1 (stereo unspecified)	Cycloheximide cs 14
OC(COc1ccc(OCc2ccccc2)cc1)CN1CCOCC1 (stereo unspecified)	Cycloheximide cs 19.6 (no result: FMDV antiviral)
O=C(O)c1cccc(Cn2c(Cl)c(/C=N/NC(=O)c3ccc(O)cc3)sc2=O)c1	none
Cc1[nH]c2ccccc2c1C1=CCNCC1	HCV inhibitor 11.2µM
CNc1cc(N2CCCC2)ccc1[N+](=O)[O-]	HCV inhibitor 25.1µM
CCOC(=O)C(=Cc1ccc(F)cc1)C(=O)OCC	none (no result: FMDV antiviral, MARV entry inh, LASV entry inh, HCV inhibitor)
CC1CC(=O)Nc2ccccc2N1 (stereo unspecified)	none (no result: Shiga toxin inh, Cycloheximide cs)
Cc1ccc(S(=O)(=O)Cn2nnnc2C(c2ccccc2)N2CCN(c3ccccc3)CC2)cc1 (stereo unspecified)	MARV entry inh inconclusive
O=C(COC(=O)c1ccc(F)cc1F)c1ccc[nH]1	MARV entry inh inconclusive (no result: Shiga toxin inh, Cycloheximide cs)
CCCOc1ccc(C(=O)NCC(C)(C)N2CCOCC2)cc1	none
O=C(Nc1ccccc1)Nc1ccc2nnsc2c1	Shiga toxin inh 61.4, Cycloheximide cs 35.9
CC1CCN(S(=O)(=O)c2ccc(NC(=O)N3c4ccccc4Sc4ccccc43)cc2)CC1	MARV entry inh inconclusive (no result: FMDV antiviral)
COc1cc2ncn(-c3cc(OCc4ccccc4C(F)(F)F)c(C(=O)N(C)C)s3)c2cc1OC	none (no result: FMDV antiviral, Shiga toxin inh, MARV entry inh, Cycloheximide cs, HCV inhibitor)
O=S(=O)(c1ccc(F)c(F)c1)N1CCCc2ccccc21	Shiga toxin inh 64, Cycloheximide cs 37 (no result: MARV entry inh, LASV entry inh)
CCc1ccc(C(=O)O)cc1	none
O=C(O)Cn1c(=O)cnc2ccccc21	none
O=c1[nH]c(Nc2nc3ccccc3o2)nc2c1CCCC2	Shiga toxin inh 76, MARV entry inh 6.5µM, LASV entry inh 5.2µM, Cycloheximide cs 39 (no result: FMDV antiviral)
